Screens as filed in PubChem BioAssay.
This is a sample that favours compounds with a hit; in the whole collection about 4.6% have one here.
NALP3 yeast inh: blocks the NALP3 inflammasome reconstituted in yeast | Yeast reconstituted NLRP3/ASC/caspase-1, beta-gal luminescence, 24 h | inhibition, % at 10 µM | 330,000 tested, 0.39% active;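 active means inhibition of 50% or more; inactive means inhibition below 50%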
tim10-1 inh: growth inhibitors of tim10-1 mutant yeast; S. cerevisiae tim10-1 ts strain growth, BacTiter-Glo, 24 h; inhibition, % at 20 µM; 330,000 tested, 2.2% active; AID 463190;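 active means inhibition of at least 40%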;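 further: mutant grown at 25 °C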
TIM10 inh: inhibits growth of TIM10 yeast strain. S. cerevisiae TIM10 strain growth, BacTiter-Glo luminescence, 24 h. 330,000 tested, 1.4% active. inhibition, % at 10 µM. AID 463195;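 active means inhibition of 40% or more at the single tested concentration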;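 further: wild-type TIM10 isogenic control strain grown at permissive 25 °C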
PfHsp90 yeast 2: growth inhibition of yeast expressing Plasmodium Hsp90 | inhibition, % at 9.4 µM | 310,000 tested, 0.32% active | S. cerevisiae expressing PfHsp90, BacTiter-Glo ATP, 48 h; yeast lacking PDR1 and PDR3 efflux regulators;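 active means every replicate shows inhibition above about 80%, whatever the replicate mean, limit read from the data; inconclusive means mean inhibition reaches the set limit but some replicate falls short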
tim23-1 inh: growth inhibitors of tim23-1 mutant yeast; S. cerevisiae tim23-1 growth, BacTiter-Glo luminescence, 24 h; 330,000 tested, 1.3% active; inhibition, % at 20 µM;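 active means growth inhibition of the mutant yeast at or above 50%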;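 further: temperature-sensitive mutant grown at 25 °C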
SKKanGAS inh: SKKanGAS growth inhibition; S. pyogenes SKKanGAS, kanamycin growth, BacTiter-Glo, 6 h; inhibition, % at 7.5 µM; 300,000 tested, 1.3% active; AID 1662;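 active means mean replicate score, as percent of positive control median, at least 50; inconclusive means mean below 50 but one replicate at or above 50; inactive means mean and every replicate below 50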;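 further: strain carries kanamycin resistance gene driven by streptokinase promoter and grows in 40 µg/ml kanamycin; loss of luminescence reflects streptokinase promoter inhibition or plain growth inhibition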
Numbers stand for hits.

What do the screens show for `CCC[C@H](CN[C@@H](CNC)[C@H](C)CC)NCCc1cc(C(F)(F)F)cc(C(F)(F)F)c1`?
NALP3 yeast inh: inactive; tim10-1 inh: inactive; TIM10 inh: inactive; PfHsp90 yeast 2: inactive; tim23-1 inh: inactive; SKKanGAS inh: 51

Results for CNS(=O)(=O)c1cn(CC(=O)NCc2ccc(OC)cc2)cc1S(=O)(=O)NC ?
NALP3 yeast inh: inactive; tim10-1 inh: inactive; TIM10 inh: inactive; PfHsp90 yeast 2: inactive; tim23-1 inh: inactive; SKKanGAS inh: inactive

How did COc1ccc(NC(=O)c2cccc(OC(F)F)c2)cc1Cl do in these assays?
NALP3 yeast inh: inactive; tim10-1 inh: inactive; TIM10 inh: inactive; PfHsp90 yeast 2: inactive; tim23-1 inh: inactive; SKKanGAS inh: inactive

How did Cc1[nH]nc(C(F)(F)F)c1N=NN1CCOCC1 do in these assays?
PfHsp90 yeast 2: inactive

How did S=C(NNc1ccnc2cc(Cl)ccc12)Nc1ccc(Cl)cc1Cl do in these assays?
NALP3 yeast inh: inactive; tim10-1 inh: inactive; TIM10 inh: inactive; PfHsp90 yeast 2: inactive; tim23-1 inh: inactive; SKKanGAS inh: 71

How did COc1ccc(N2CCN(C(=O)Cc3csc(NC(=O)Nc4ccccc4OC)n3)CC2)cc1 do in these assays?
NALP3 yeast inh: inactive; tim10-1 inh: inactive; TIM10 inh: inactive; tim23-1 inh: inactive; SKKanGAS inh: 66

How did Fc1cccc2sc(Nc3nc4cc5c(cc4s3)OCCO5)nc12 do in these assays?
NALP3 yeast inh: inactive; tim10-1 inh: inactive; TIM10 inh: inactive; PfHsp90 yeast 2: inactive; tim23-1 inh: inactive; SKKanGAS inh: inactive

How did O=C(CCSc1ccc(Cl)cc1)NC1CCCCC1 do in these assays?
NALP3 yeast inh: inactive; tim10-1 inh: inactive; TIM10 inh: inactive; PfHsp90 yeast 2: inactive; tim23-1 inh: inactive; SKKanGAS inh: inactive

Results for COc1cccc(N2C(=O)C3NN=C(C(=O)CN4C(=O)c5ccccc5C4=O)C3C2=O)c1 (configuration not stated) ?
NALP3 yeast inh: inactive; tim10-1 inh: inactive; TIM10 inh: inactive; tim23-1 inh: inactive; SKKanGAS inh: 52

Results for S=C(c1ccc(-c2ccc(Cl)cc2)o1)N1CCCCC1 ?
NALP3 yeast inh: inactive; tim10-1 inh: inactive; TIM10 inh: inactive; PfHsp90 yeast 2: inactive; tim23-1 inh: inactive; SKKanGAS inh: inactive

How did COc1ccc(/C=C2\Sc3ccc(C(=O)NCC4CCCO4)cc3N(C)C2=O)cc1 (configuration not stated) do in these assays?
NALP3 yeast inh: inactive; tim10-1 inh: inactive; TIM10 inh: inactive; PfHsp90 yeast 2: inactive; tim23-1 inh: inactive; SKKanGAS inh: 92

What do the screens show for `COc1cccc([C@@H]2CC=C(C(=O)O)[C@H](c3ccc(Br)cc3)N2S(=O)(=O)c2ccc(C)cc2)c1`?
NALP3 yeast inh: inactive; tim10-1 inh: inactive; TIM10 inh: inactive; PfHsp90 yeast 2: inactive; tim23-1 inh: inactive

Results for O=C(Nc1nnc(-c2ccccn2)o1)c1cccc(Cl)c1 ?
NALP3 yeast inh: inactive; tim10-1 inh: inactive; TIM10 inh: inactive; PfHsp90 yeast 2: inactive; tim23-1 inh: inactive; SKKanGAS inh: 83

What do the screens show for `COc1cc(C(=O)NC(=S)N(CCc2ccccc2)CCc2ccccc2)cc(OC)c1OC`?
NALP3 yeast inh: inactive; tim10-1 inh: inactive; TIM10 inh: inactive; PfHsp90 yeast 2: inactive; tim23-1 inh: inactive; SKKanGAS inh: 90

What do the screens show for `COc1ccc(-c2nn(-c3ccccc3)cc2/C=C/C(=O)N2CCN(c3ccccn3)CC2)cc1`?
NALP3 yeast inh: inactive; tim10-1 inh: inactive; TIM10 inh: inactive; PfHsp90 yeast 2: inactive; tim23-1 inh: inactive; SKKanGAS inh: 60

How did Cc1nn(CC(=O)N(C)c2c(N)n(Cc3ccccc3)c(=O)[nH]c2=O)c(C)c1[N+](=O)[O-] do in these assays?
NALP3 yeast inh: inactive; tim10-1 inh: inactive; TIM10 inh: inactive; PfHsp90 yeast 2: inactive; tim23-1 inh: inactive

Results for CCS(=O)(=O)c1ncc(Cl)c(C(=O)Nc2ccc(C)cc2)n1 ?
NALP3 yeast inh: inactive; tim10-1 inh: inactive; TIM10 inh: inactive; PfHsp90 yeast 2: inactive; tim23-1 inh: inactive; SKKanGAS inh: inactive

How did N#Cc1ccc(C(=O)Nc2nnc(-c3ccccn3)o2)cc1 do in these assays?
NALP3 yeast inh: inactive; tim10-1 inh: inactive; TIM10 inh: inactive; PfHsp90 yeast 2: inactive; tim23-1 inh: inactive; SKKanGAS inh: inactive

What do the screens show for `CCOC(=O)C1=CN(Cc2cccc(F)c2)S(=O)(=O)N(C)C1c1ccccc1` (configuration not stated)?
tim10-1 inh: inactive; TIM10 inh: inactive; PfHsp90 yeast 2: inactive; tim23-1 inh: inactive
